From PubChem BioAssay (Tox21)
Several values for one entry are separate records, joined by “and”; a condition that tells them apart may be missing. Equal values may be shown once. Records with an inconclusive call do not appear. Activity calls are given as the source filed them. Calls follow the shape of the dose curve; as a rule, active = well fitted curve in the direction sought with a large enough effect in the repeat runs; inconclusive = weak or mixed curves; inactive = no such curve, though single readings can be large; an effect the other way counts as inactive or inconclusive.

Tests used:
[1] = A CellTox Green Cytotoxicity Assay to monitor cytotoxicity in HEK293 cells - 40 hour (AID 1224871); also: nearly all actives have a fitted effect of over 45% in size
Summary of the method: (§1)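 Each value comes from one timepoint of a single continuous run in which HEK293 cells with CellTox Green were exposed to compound for up to 40 h at 37 C, dye fluorescence rising with cell death.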

[2] = qHTS RealTime-Glo MT Cell Viability Assay in HEK293 cells - 16 hour (AID 1224872); also: top concentration of the series differs between compounds; nearly all actives have a fitted effect of over 50% in size
Summary of the method: (§2)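 Homogeneous bioluminescent viability format in HEK293 cells (600 cells/well). Following 5 h at 37 C/5% CO2, 23 nL compound was pintooled; the signal was measured repeatedly during 40 h incubation.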

[3] = qHTS RealTime-Glo MT Cell Viability Assay in HepG2 cells - 8 hour (AID 1224873); also: nearly all actives have a fitted effect of over 55% in size
Summary of the method: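 HepG2 cells mixed with RealTime-Glo MT reagents (NanoLuc plus cell-permeant prosubstrate) were seeded at 600 cells/well, incubated 5 h at 37 C/5% CO2, then pinned with compounds in DMSO; nonlytic luminescence tracked viability during 40 h treatment.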

[4] = qHTS RealTime-Glo MT Cell Viability Assay in HEK293 cells - 40 hour (AID 1224874); details: RealTime-Glo luminescence; max response: active compounds read low; also: nearly all actives have a fitted effect of over 50% in size
Summary of the method: (§3)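 qHTS format; HEK293 cells with NanoLuc/prosubstrate reagent, 37 C/5% CO2 for 5 h pre-dosing; compounds 23 nL in DMSO; luminescence at each time point reflects viable cells.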

[5] = A CellTox Green Cytotoxicity Assay to monitor cytotoxicity in HEK293 cells - 24 hour (AID 1224875); also: series mostly up to about 77 µM; nearly all actives have a fitted effect of over 45% in size
Summary of the method: as §1

[6] = A CellTox Green Cytotoxicity Assay to monitor cytotoxicity in HepG2 cells - 16 hour (AID 1224876); also: nearly all actives have a fitted effect of over 45% in size
Summary of the method: (§4)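 Continuous culture of HepG2 cells with a membrane-impermeant DNA dye; rising fluorescence marks dead cells. Compound exposure lasted up to 40 h at 37 C, with reads every 8 h from 0 h.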

[7] = qHTS RealTime-Glo MT Cell Viability Assay in HepG2 cells - 32 hour (AID 1224877); also: nearly all actives have a fitted effect of over 55% in size
Summary of the method: (§5)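 Cell number in HepG2 cultures estimated from NanoLuc luminescence generated by metabolic reduction of a prosubstrate by living cells. The homogeneous, nonlytic format allowed repeated reads at 0, 8, 16, 24, 32 and 40 h of compound exposure.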

[8] = A CellTox Green Cytotoxicity Assay to monitor cytotoxicity in HepG2 cells - 24 hour (AID 1224878); also: nearly all actives have a fitted effect of over 45% in size
Summary of the method: as §4

[9] = qHTS RealTime-Glo MT Cell Viability Assay in HEK293 cells - 0 hour (AID 1224880)
Summary of the method: as §3

[10] = A CellTox Green Cytotoxicity Assay to monitor cytotoxicity in HEK293 cells - 32 hour (AID 1224881); also: nearly all actives have a fitted effect of over 40% in size
Summary of the method: as §1

[11] = A CellTox Green Cytotoxicity Assay to monitor cytotoxicity in HepG2 cells - 0 hour (AID 1224882); also: nearly all actives have a fitted effect of over 35% in size
Summary of the method: as §4

[12] = A CellTox Green Cytotoxicity Assay to monitor cytotoxicity in HepG2 cells - 32 hour (AID 1224883); also: nearly all actives have a fitted effect of over 50% in size
Summary of the method: as §4

[13] = qHTS RealTime-Glo MT Cell Viability Assay in HepG2 cells - 16 hour (AID 1224885); also: nearly all actives have a fitted effect of over 50% in size
Summary of the method: as §5

[14] = qHTS RealTime-Glo MT Cell Viability Assay in HEK293 cells - 24 hour (AID 1224886)
Summary of the method: as §2

[15] = qHTS RealTime-Glo MT Cell Viability Assay in HEK293 cells - 8 hour (AID 1224887)
Summary of the method: as §3

[16] = qHTS RealTime-Glo MT Cell Viability Assay in HepG2 cells - 0 hour (AID 1224889); also: nearly all actives have a fitted effect of over 50% in size
Summary of the method: as §5

[17] = A CellTox Green Cytotoxicity Assay to monitor cytotoxicity in HepG2 cells - 8 hour (AID 1224890); also: nearly all actives have a fitted effect of over 45% in size
Summary of the method: as §4

[18] = A CellTox Green Cytotoxicity Assay to monitor cytotoxicity in HEK293 cells - 8 hour (AID 1224884); also: nearly all actives have a fitted effect of over 35% in size
Summary of the method: as §1

[19] = A CellTox Green Cytotoxicity Assay to monitor cytotoxicity in HEK293 cells - 16 hour (AID 1224888); also: nearly all actives have a fitted effect of over 35% in size
Summary of the method: as §1

[20] = A CellTox Green Cytotoxicity Assay to monitor cytotoxicity in HepG2 cells - 40 hour (AID 1224879); also: nearly all actives have a fitted effect of over 40% in size
Summary of the method: as §4
% is scaled to controls: 0 for no effect and ±100 for the full control effect.

CCNP(=S)(OC)O/C(C)=C/C(=O)OC(C)C (stereo unspecified)
inactive: Potency [1] | Potency [2] | outcome [3] | max response [4] -13.5% | Potency [5] | Potency [6] | Potency [7] | Potency [8] | outcome [9] | Potency [10] | outcome [11] | Potency [12] | Potency [13] | Potency [14] | Potency [15] | outcome [16] | Potency [17]

CC(=O)CN(CC(C)=O)N=O
inactive: Potency [1] | Potency [2] | outcome [3] | max response [4] 5.04% | Potency [5] | Potency [6] | Potency [7] | Potency [8] | outcome [9] | outcome [11] | Potency [12] | Potency [18] | Potency [14] | Potency [15] | outcome [16] | Potency [17]

CCN(CC)C1CCCCC1
inactive: Potency [1] | Potency [2] | outcome [3] | max response [4] 2.39% | Potency [5] | Potency [6] | Potency [7] | Potency [8] | outcome [9] | Potency [10] | outcome [11] | Potency [12] | Potency [18] | Potency [13] | Potency [14] | Potency [15] | Potency [19] | outcome [16] | Potency [17]

C=CC1(C)OC(=O)N(c2cc(Cl)cc(Cl)c2)C1=O (stereo unspecified)
inactive: Potency [1] | Potency [2] | outcome [3] | max response [4] -8.21% and -20% | Potency [5] | Potency [6] | Potency [7] | Potency [8] | outcome [9] | Potency [10] | outcome [11] | Potency [12] | Potency [13] | Potency [14] | Potency [15] | Potency [19] | outcome [16] | Potency [17]

Cc1ccc2cc(C)ccc2c1
inactive: Potency [1] | Potency [2] | outcome [3] | max response [4] 8.7% | Potency [5] | Potency [6] | Potency [7] | Potency [8] | outcome [9] | Potency [10] | outcome [11] | Potency [12] | Potency [18] | Potency [14] | Potency [15] | Potency [19] | outcome [16] | Potency [17]

O=C(O)c1c(Cl)ccc2cc(Cl)cnc12
inactive: Potency [1] | Potency [2] | outcome [3] | max response [4] 17.7% | Potency [5] | Potency [6] | Potency [7] | Potency [8] | outcome [9] | Potency [10] | outcome [11] | Potency [12] | Potency [13] | Potency [14] | Potency [15] | Potency [19] | outcome [16] | Potency [17]

COC[C@@H](NC(C)=O)C(=O)NCc1ccccc1
inactive: Potency [1] | Potency [2] | outcome [3] | max response [4] 5.22% | Potency [5] | Potency [6] | Potency [7] | Potency [20] | outcome [9] | Potency [10] | outcome [11] | Potency [12] | Potency [18] | Potency [13] | Potency [14] | Potency [15] | Potency [19] | outcome [16]

O=C(O)C(F)(F)C(F)(F)C(F)(F)C(F)(F)C(F)(F)C(F)(F)F
inactive: Potency [1] | Potency [2] | outcome [3] | max response [4] -16.5% | Potency [5] | Potency [6] | Potency [7] | Potency [20] | outcome [9] | Potency [10] | outcome [11] | Potency [12] | Potency [18] | Potency [13] | Potency [14] | Potency [15] | Potency [19] | outcome [16] | Potency [17]

NCCOS(=O)(=O)O
inactive: Potency [1] | Potency [2] | outcome [3] | max response [4] 1.3% | Potency [5] | Potency [6] | Potency [7] | outcome [9] | Potency [10] | outcome [11] | Potency [12] | Potency [13] | Potency [14] | Potency [15] | outcome [16] | Potency [17]

CCCCCCCCSC(=O)Oc1cc(Cl)nnc1-c1ccccc1
inactive: Potency [1] | Potency [2] | outcome [3] | max response [4] 6.25% | Potency [5] | Potency [6] | Potency [7] | outcome [9] | Potency [10] | outcome [11] | Potency [12] | Potency [18] | Potency [14] | Potency [15] | Potency [19] | outcome [16] | Potency [17]

CCC1(c2cccc(O)c2)CCCCN(C)C1 (stereo unspecified)
inactive: Potency [1] | Potency [2] | outcome [3] | max response [4] 3.71% | Potency [5] | Potency [6] | Potency [7] | Potency [20] | outcome [9] | Potency [10] | outcome [11] | Potency [12] | Potency [18] | Potency [13] | Potency [14] | Potency [15] | outcome [16] | Potency [17]

COc1ccc2c(C(=O)c3ccc(Cl)cc3)c(C)n(CC(=O)O)c2c1
inactive: Potency [1] | Potency [2] | outcome [3] | max response [4] 3.79% | Potency [5] | Potency [6] | Potency [7] | Potency [20] | outcome [9] | Potency [10] | outcome [11] | Potency [12] | Potency [18] | Potency [13] | Potency [14] | Potency [15] | Potency [19] | outcome [16] | Potency [17]

CON(C)C(=O)Nc1ccc(Br)cc1
inactive: Potency [1] | Potency [2] | outcome [3] | max response [4] -9.38% | Potency [5] | Potency [6] | Potency [7] | Potency [20] | outcome [9] | Potency [10] | outcome [11] | Potency [12] | Potency [13] | Potency [14] | Potency [15] | Potency [19] | outcome [16] | Potency [17]

CC(C)N(Cc1ccccc1)C(=O)C(C)(C)C
inactive: Potency [1] | Potency [2] | outcome [3] | max response [4] -9.28% | Potency [5] | Potency [6] | Potency [7] | outcome [9] | Potency [10] | outcome [11] | Potency [18] | Potency [13] | Potency [14] | Potency [15] | Potency [19] | outcome [16] | Potency [17]

CCC(CC)(CNC(=O)CCCO)c1cccc(OC)c1
inactive: Potency [1] | Potency [2] | outcome [3] | max response [4] 4.41% | Potency [5] | Potency [6] | Potency [7] | Potency [20] | outcome [9] | Potency [10] | outcome [11] | Potency [12] | Potency [18] | Potency [13] | Potency [14] | Potency [15] | Potency [19] | outcome [16]
